According to article PMC5540273 (PLoS ONE, 2017):

Columns and labels:
Details in all cases: concentration: 1 μM, replicates: in singlicate; n = 1
[1] = system: PAK4
[2] = system: PAK6
[3] = system: PAK7
[4] = system: T1, PCTK1
T1 construct: gene CDK16

[5] = system: T2, PCTK2
T2 construct: gene CDK17

[6] = system: T3, PCTK3
T3 construct: gene CDK18

[7] = system: PDGFRA
[8] = system: PDGFRB
[9] = system: PDPK1
[10] = system: PFTAIRE2
[11] = system: T4, PFTK1
T4 construct: gene CDK14

[12] = system: PHKG1
[13] = system: PHKG2
[14] = system: PIK3C2B
[15] = system: PIK3C2G
[16] = system: PIK3CA
[17] = system: PIK3CB
[18] = system: PIK3CD
[19] = system: PIK3CG
[20] = system: T5, PIK4CB
T5 construct: gene PI4KB
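Further: KINOMEscan kinase panel screen.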

Row | Structure (SMILES) | %Inh [1] [%] | %Inh [2] [%] | %Inh [3] [%] | %Inh [4] [%] | %Inh [5] [%] | %Inh [6] [%] | %Inh [7] [%] | %Inh [8] [%] | %Inh [9] [%] | %Inh [10] [%] | %Inh [11] [%] | %Inh [12] [%] | %Inh [13] [%] | %Inh [14] [%] | %Inh [15] [%] | %Inh [16] [%] | %Inh [17] [%] | %Inh [18] [%] | %Inh [19] [%] | %Inh [20] [%]
1 | O=c1cc(N2CCOCC2)nc2n(Cc3cccc(Cl)c3Cl)c(C3CC3)nn12 [GSK2358994] | 0 | 13 | 0 | 0 | 0 | 3 | 0 | 2 | 14 | 0 | 0 | 8 | 0 | 70 | 64 | 8 | 100 | 82 | 45 | 0
2 | CSc1ccc(-c2cc3ncnc(SCC(=O)O)c3s2)cc1 | 0 | 0 | 8 | 0 | 0 | 6 | 15 | 50 | 10 | 12 | 3 | 0 | 0 | 0 | 0 | 0 | 0 | 8 | 2 | 0
3 | Cc1c(Cn2c(C)nn3c(=O)cc(N4CCOC(C)C4)nc23)cccc1C(F)(F)F (stereo not drawn) [GSK2344444] | 0 | 0 | 0 | 6 | 0 | 8 | 0 | 18 | 8 | 16 | 48 | 0 | 0 | 31 | 24 | 5 | 97.4 | 92.7 | 64 | 0
4 | O=C(NCCCN1CCOCC1)c1cccc(Nc2nccc(Nc3ccc(Oc4ccccc4)cc3)n2)c1 [GW663929] | 9 | 7 | 12 | 0 | 22 | 12 | 46 | 99.6 | 9 | 18 | 43 | 0 | 14 | 6 | 0 | 12 | 18 | 7 | 11 | 21
5 | Cc1nnc(-c2ccc3ncc(-c4ccc(S(C)=O)cc4)n3c2)o1 (stereo not drawn) | 0 | 0 | 5 | 14 | 0 | 0 | 42 | 80 | 0 | 0 | 0 | 20 | 0 | 13 | 28 | 3 | 64 | 0 | 3 | 0
6 | CC(=O)Nc1ccc(COc2ccc(Nc3ccnc4cc(-c5ccccn5)ccc34)cc2)cc1.Cl [GW440148] | 0 | 13 | 15 | 1 | 17 | 18 | 99.1 | 100 | 0 | 26 | 25 | 0 | 0 | 0 | 0 | 2 | 100 | 7 | 14 | 16
7 | Cc1ccc(C(=O)NCC(N)=O)cc1-n1c(C)cc(OCc2ccc(F)cc2F)c(Br)c1=O | 13 | 12 | 5 | 0 | 2 | 22 | 0 | 9 | 15 | 10 | 26 | 9 | 1 | 0 | 51 | 0 | 0 | 30 | 0 | 0
8 | COc1ccc(COc2cc(-n3cnc4ccccc43)sc2C(N)=O)cc1 [GSK1024304] | 0 | 0 | 5 | 0 | 0 | 11 | 0 | 31 | 3 | 17 | 0 | 0 | 0 | 0 | 0 | 0 | 100 | 0 | 0 | 0
9 | NS(=O)(=O)c1cccc(-c2ccc3nccc(-c4cccc(S(N)(=O)=O)c4)c3c2)c1 [GW867253] | 0 | 0 | 6 | 0 | 0 | 0 | 0 | 1 | 0 | 19 | 0 | 0 | 5 | 58 | 52 | 38 | 24 | 39 | 88 | 99.1
10 | CCc1nc(-c2cccc(C)c2)c(-c2ccnc(NCc3ccccc3)c2)s1 | 22 | 11 | 0 | 0 | 13 | 0 | 30 | 39 | 3 | 7 | 1 | 0 | 22 | 0 | 18 | 0 | 16 | 0 | 0 | 0
11 | CNc1ncnc2[nH]ncc12 [SKF-18355] | 0 | 0 | 0 | 0 | 0 | 0 | 0 | 0 | 0 | 12 | 0 | 0 | 0 | 3 | 0 | 1 | 0 | 0 | 5 | 17
12 | Cl.Oc1cccc(Nc2ccnc3cc(-c4ccncc4)ccc23)c1 [GW494601] | 0 | 0 | 14 | 0 | 0 | 18 | 98.5 | 99.5 | 0 | 2 | 12 | 0 | 0 | 13 | 2 | 0 | 0 | 22 | 0 | 0
13 | c1ccc(-c2n[nH]cc2-c2ccnc3ccccc23)nc1 [GW271431] | 0 | 11 | 8 | 0 | 0 | 20 | 0 | 20 | 0 | 36 | 25 | 0 | 0 | 0 | 0 | 0 | 0 | 5 | 0 | 0
14 | COc1cc(Nc2nccc(N3CCC(NC(=O)c4cccc(NC(C)=O)c4)C3)n2)cc(OC)c1OC (stereo not drawn) [GSK1379754] | 0 | 0 | 0 | 4 | 0 | 20 | 0 | 54 | 30 | 18 | 18 | 7 | 3 | 100 | 0 | 99.9 | 0 | 0 | 99.9 | 0
15 | CN(C(=O)c1ccc(-c2cc(-c3c[nH]nc3-c3ccccn3)ccn2)cc1)C1CCOCC1 [GW810083] | 28 | 0 | 16 | 0 | 0 | 0 | 4 | 0 | 0 | 29 | 0 | 1 | 12 | 0 | 10 | 0 | 0 | 1 | 32 | 40
16 | O=C1NC(=O)C(N2CCc3ccccc32)=C1c1cccc(Cl)c1 [SB-408010] | 13 | 13 | 6 | 0 | 0 | 16 | 9 | 5 | 0 | 0 | 5 | 0 | 0 | 0 | 0 | 0 | 33 | 9 | 0 | 5
17 | COC(=O)Nc1nc2cc(Oc3ccc(NC(=O)Nc4cc(F)ccc4F)cc3)ccc2[nH]1.Cl [GW701424] | 0 | 0 | 12 | 0 | 0 | 23 | 98.9 | 100 | 0 | 0 | 19 | 0 | 0 | 0 | 0 | 0 | 0 | 0 | 0 | 0
18 | COc1cc2ncn(-c3cc(OCc4sccc4Cl)c(C(N)=O)s3)c2cc1OC [GSK448459] | 0 | 6 | 0 | 4 | 0 | 13 | 25 | 76 | 0 | 0 | 12 | 0 | 0 | 15 | 0 | 0 | 0 | 30 | 35 | 0
19 | O=C(c1ccc(-c2cc(-c3c[nH]nc3-c3ccccn3)ccn2)cc1)N1CCOCC1 [GW812171] | 6 | 0 | 0 | 0 | 0 | 0 | 0 | 0 | 0 | 0 | 20 | 1 | 0 | 0 | 0 | 29 | 0 | 0 | 0 | 8
20 | CN1c2ccc(NCc3ccc(F)cc3)cc2-c2c(cnn2C)S1(=O)=O | 0 | 0 | 0 | 0 | 0 | 0 | 0 | 0 | 0 | 0 | 0 | 0 | 0 | 0 | 0 | 0 | 0 | 0 | 0 | 0
21 | NS(=O)(=O)CCc1cccc(Nc2nccc(-c3c(-c4cccc(NC(=O)c5c(F)cccc5F)c4)nn4ccccc34)n2)c1 [GSK336735] | 0 | 16 | 4 | 10 | 0 | 23 | 90.1 | 100 | 1 | 25 | 26 | 0 | 4 | 0 | 0 | 0 | 0 | 0 | 0 | 0
